Laboratory results from PubChem BioAssay (NCI).
This is part of a sample that, as a whole, favours compounds with a hit. Of some 79,000 tested, about 15% had one in any assay. The source made the active and inactive calls. No stated cut-off is given here; in the data, active means growth inhibition above about 70%; inactive means the rest.

Columns and labels:
[1] = NCI Yeast Anticancer Drug Screen. Data for the rad52 strain (AID 147);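 further: 0% = growth of vehicle-treated control cultures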; settings: S. cerevisiae rad52 mutant growth inhibition, hits give high values
Summary of the method: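 Yeast strain carrying a DNA damage repair alteration was exposed to test compounds. Growth inhibition was measured relative to vehicle-treated controls.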

[2] = NCI Yeast Anticancer Drug Screen. Data for the wt1 strain (AID 149);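 further: 0% = growth of vehicle-treated wt1 cultures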; settings: S. cerevisiae wt1 strain (SPY 50644) growth inhibition, hits give high values
Summary of the method: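 Using yeast strain wt1, compound-induced growth inhibition was determined against vehicle-treated cultures.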

[3] = NCI Yeast Anticancer Drug Screen. Data for the rad50EPP+ strain (AID 151);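 further: 0% = growth of vehicle-treated control cultures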; settings: S. cerevisiae rad50 mutant strain, hits give high values
Summary of the method: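 Yeast strain carrying rad50 alteration (rad50EPP+) exposed to compounds; growth inhibition measured relative to vehicle-treated controls.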

[4] = NCI Yeast Anticancer Drug Screen. Data for the rad50 strain (AID 155);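 further: 0% = growth of vehicle-only cultures of the same strain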; settings: S. cerevisiae rad50 strain growth inhibition, hits give high values
Summary of the method: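 Relative growth inhibition (compound vs vehicle) was measured in yeast with a defined repair-gene alteration.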

[5] = NCI Yeast Anticancer Drug Screen. Data for the mec2-1 strain (AID 157); settings: S. cerevisiae mec2-1 strain, hits give high values
Summary of the method: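 mec2-1 yeast strain, carrying an alteration in DNA damage repair or cell cycle control, was exposed to compounds; growth inhibition was measured relative to vehicle-treated controls.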

[6] = NCI Yeast Anticancer Drug Screen. Data for the rad14 strain (AID 159);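 further: 0% = growth of vehicle-treated control cultures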; settings: S. cerevisiae rad14 strain growth inhibition, hits give high values
Summary of the method: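 Screen for anticancer potential: a yeast strain altered in DNA damage repair is grown with compound, and reduced growth is quantified against vehicle controls.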

[7] = NCI Yeast Anticancer Drug Screen. Data for the sgs1 mgt1 strain (AID 161);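 further: 0% = growth of cultures given vehicle only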; settings: S. cerevisiae sgs1 mgt1 strain, hits give high values
Summary of the method: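 This yeast growth screen uses a strain with defined DNA-repair lesions; compound-treated growth is compared with vehicle-treated growth.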

[8] = NCI Yeast Anticancer Drug Screen. Data for the CLN2oe strain (AID 163);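 further: 0% = growth of vehicle-only control cultures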; settings: S. cerevisiae CLN2oe strain, hits give high values
Summary of the method: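 Yeast cells carrying a defined cell-cycle control alteration were exposed to test compounds. Growth inhibition was scored against vehicle-treated control cultures.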

[9] = NCI Yeast Anticancer Drug Screen. Data for the cln2 rad14 strain (AID 165);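 further: 0% = growth equal to vehicle treated cultures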; settings: S. cerevisiae cln2 rad14 strain, hits give high values
Summary of the method: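 Yeast carrying cln2 and rad14 alterations (cell cycle control and DNA damage repair) were exposed to compounds. Growth inhibition was measured against vehicle-treated controls.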

[10] = NCI Yeast Anticancer Drug Screen. Data for the bub3 strain (AID 167); settings: S. cerevisiae bub3 mutant strain, hits give high values
Summary of the method: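 Screening used yeast with an engineered genetic alteration affecting cell cycle control. Compound-exposed cultures were compared with vehicle cultures, and reduced growth was taken as inhibition.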

[11] = NCI Yeast Anticancer Drug Screen. Data for the wt2 strain (AID 169);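 further: 0% = growth of vehicle-treated yeast cultures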; settings: S. cerevisiae wt2 strain growth inhibition, hits give high values
Summary of the method: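 Yeast cells were exposed to test compounds, and growth inhibition was measured relative to vehicle-treated controls.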

[12] = NCI Yeast Anticancer Drug Screen. Data for the sgs1 strain (AID 173);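 further: 0% = growth of vehicle-only control cultures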; settings: S. cerevisiae sgs1 mutant, hits give high values
Summary of the method: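 Yeast mutant strains carrying defined defects in DNA damage repair or cell cycle control were exposed to test compounds. Growth inhibition was scored against vehicle-treated controls.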

[13] = NCI Yeast Anticancer Drug Screen. Data for the mlh1 rad18 strain (AID 175); settings: S. cerevisiae mlh1 rad18 strain growth inhibition, hits give high values
Summary of the method: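 Growth inhibition of the yeast strain was measured after compound exposure and expressed relative to vehicle-treated controls. The strain carries defined defects in DNA damage repair.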

[14] = NCI Yeast Anticancer Drug Screen. Data for the mlh1 strain (AID 171);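 further: 0% = growth of vehicle-treated control cultures of the same strain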; settings: S. cerevisiae mlh1 strain growth inhibition, hits give high values
Summary of the method: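 Yeast carrying a defined genetic alteration in DNA damage repair or cell cycle control were exposed to test compounds. Growth inhibition was measured relative to vehicle-treated controls.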

[15] = NCI Yeast Anticancer Drug Screen. Data for the rad18 strain (AID 177); settings: S. cerevisiae rad18 mutant growth inhibition, hits give high values
Summary of the method: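 Yeast carrying a defined DNA damage repair alteration were exposed to compounds. Growth inhibition was expressed relative to vehicle-treated controls.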

[16] = at 5.0 µM (retest, dose inferred, filed as 0.5)
[17] = at 50.0 µM (retest, dose inferred, filed as 5.0)

Measured: growth inhibition

COCCCN(Cc1cc(OC)c(OC)c(OC)c1)C(=S)Nc1cccc(Cl)c1
active: [10]; [17] 79% | [10]; at 50.0 µM 72.2% | [10]; at 100.0 µM 72%
inactive: [1]; at 1.2 µM 20% | [1]; at 3.7 µM 12% | [1]; at 11.0 µM 7% | [1]; at 33.0 µM 23% | [1]; at 100.0 µM 46% | [2]; at 1.2 µM 15% | [2]; at 3.7 µM 12% | [2]; at 11.0 µM 9% | [2]; at 33.0 µM 15% | [2]; at 100.0 µM 24% | [3]; at 1.2 µM -12% | [3]; at 3.7 µM -21% | [3]; at 11.0 µM -28% | [3]; at 33.0 µM -6% | [3]; at 100.0 µM -9% | [4]; at 1.2 µM -24% | [4]; at 3.7 µM -13% | [4]; [16] 43% | [4]; at 11.0 µM -14% | [4]; at 33.0 µM -8% | [4]; [17] 69% | [4]; at 50.0 µM 22.7% | [4]; at 100.0 µM 40% | [5]; at 1.2 µM -12% | [5]; at 3.7 µM 4% | [5]; [16] 51% | [5]; at 11.0 µM -19% | [5]; at 33.0 µM -18% | [5]; [17] 56% | [5]; at 50.0 µM -9.3% | [5]; at 100.0 µM 20% | [6]; at 1.2 µM -28% | [6]; at 3.7 µM -7% | [6]; at 11.0 µM -32% | [6]; at 33.0 µM -32% | [6]; at 100.0 µM 15% | [7]; [16] -32% | [7]; [17] 4% | [7]; at 50.0 µM 24.4% | [8]; at 1.2 µM 0% | [8]; at 3.7 µM -9% | [8]; at 11.0 µM -30% | [8]; at 33.0 µM -26% | [8]; at 100.0 µM 1% | [9]; [16] 41% | [9]; [17] 46% | [9]; at 50.0 µM 17.4% | [10]; at 1.2 µM -3% | [10]; at 3.7 µM 0% | [10]; [16] 5% | [10]; at 11.0 µM -2% | [10]; at 33.0 µM 30% | [11]; at 1.2 µM 5% | [11]; at 3.7 µM -3% | [11]; at 11.0 µM -9% | [11]; at 33.0 µM 14% | [11]; at 100.0 µM 43% | [12]; at 1.2 µM -20% | [12]; at 3.7 µM -22% | [12]; at 11.0 µM -21% | [12]; at 33.0 µM -16% | [12]; at 100.0 µM 36% | [13]; [16] 46% | [13]; [17] 67% | [13]; at 50.0 µM 19.2%

Cc1ccc(N=Nc2ccc(O)c(C)c2)cc1
active: [1]; at 11.0 µM 88% | [1]; at 33.0 µM 98% | [1]; at 100.0 µM 87% | [2]; at 11.0 µM 92% | [2]; at 33.0 µM 98% | [2]; at 100.0 µM 85% | [3]; at 33.0 µM 96% | [3]; at 100.0 µM 82% | [4]; at 11.0 µM 95% | [4]; at 33.0 µM 98% | [4]; at 50.0 µM 91.2% | [4]; at 100.0 µM 94% | [5]; at 11.0 µM 80% | [5]; at 33.0 µM 97% | [5]; at 50.0 µM 92.5% | [5]; at 100.0 µM 79% | [7]; [17] 91% | [7]; at 50.0 µM 92.5% | [8]; at 11.0 µM 97% | [8]; at 33.0 µM 97% | [8]; at 100.0 µM 78% | [9]; [17] 94% | [9]; at 50.0 µM 92.2% | [10]; at 11.0 µM 95% | [10]; at 33.0 µM 97% | [10]; [17] 95% | [10]; at 50.0 µM 91.3% | [10]; at 100.0 µM 84% | [11]; at 11.0 µM 91% | [11]; at 33.0 µM 98% | [11]; at 100.0 µM 79% | [14]; at 11.0 µM 91% | [14]; at 33.0 µM 97% | [14]; at 100.0 µM 80% | [12]; at 11.0 µM 90% | [12]; at 33.0 µM 98% | [12]; at 100.0 µM 85% | [13]; at 50.0 µM 91.9% | [15]; at 11.0 µM 89% | [15]; at 33.0 µM 98% | [15]; at 100.0 µM 91%
inactive: [1]; at 1.2 µM 6% | [1]; at 3.7 µM 10% | [2]; at 1.2 µM 5% | [2]; at 3.7 µM -2% | [3]; at 1.2 µM 20% | [3]; at 3.7 µM 39% | [3]; at 11.0 µM 53% | [4]; at 1.2 µM 9% | [4]; at 3.7 µM 18% | [4]; [16] 38% | [4]; [17] 56% | [5]; at 1.2 µM 10% | [5]; at 3.7 µM 11% | [5]; [16] 52% | [5]; [17] 66% | [7]; [16] -16% | [8]; at 1.2 µM -2% | [8]; at 3.7 µM -18% | [9]; [16] 32% | [10]; at 1.2 µM -6% | [10]; at 3.7 µM -7% | [10]; [16] 2% | [11]; at 1.2 µM 5% | [11]; at 3.7 µM 14% | [14]; at 1.2 µM 19% | [14]; at 3.7 µM 10% | [12]; at 1.2 µM 28% | [12]; at 3.7 µM 26% | [13]; [16] 37% | [13]; [17] 51% | [15]; at 1.2 µM 27% | [15]; at 3.7 µM 27%

CCCCCCCCN1C(=O)c2ccccc2C1=O
active: [7]; at 50.0 µM 78.7% | [10]; at 50.0 µM 89.5% | [13]; at 50.0 µM 91%
inactive: [1]; at 1.2 µM 0% | [1]; at 3.7 µM 0% | [1]; at 11.0 µM 5% | [1]; at 33.0 µM 10% | [1]; at 100.0 µM 6% | [2]; at 1.2 µM -2% | [2]; at 3.7 µM -1% | [2]; at 11.0 µM -1% | [2]; at 33.0 µM -4% | [2]; at 100.0 µM -6% | [3]; at 1.2 µM 2% | [3]; at 3.7 µM 9% | [3]; at 11.0 µM 14% | [3]; at 33.0 µM 18% | [3]; at 100.0 µM 42% | [4]; at 1.2 µM 0% | [4]; at 3.7 µM 3% | [4]; [16] 20% | [4]; at 11.0 µM 6% | [4]; at 33.0 µM 10% | [4]; [17] 15% | [4]; at 50.0 µM 39.5% | [4]; at 100.0 µM -2% | [5]; at 1.2 µM -3% | [5]; at 3.7 µM -4% | [5]; [16] -7% | [5]; at 11.0 µM -5% | [5]; at 33.0 µM -4% | [5]; [17] 13% | [5]; at 50.0 µM 50% | [5]; at 100.0 µM 0% | [6]; at 1.2 µM -2% | [6]; at 3.7 µM 0% | [6]; at 11.0 µM 6% | [6]; at 33.0 µM 14% | [6]; at 100.0 µM 18% | [7]; [16] 1% | [7]; [17] 36% | [9]; [16] -15% | [9]; [17] -7% | [9]; at 50.0 µM -91.1% | [10]; at 1.2 µM 2% | [10]; at 3.7 µM 4% | [10]; [16] 8% | [10]; at 11.0 µM 21% | [10]; at 33.0 µM 39% | [10]; [17] 40% | [10]; at 100.0 µM 50% | [11]; at 1.2 µM -2% | [11]; at 3.7 µM -3% | [11]; at 11.0 µM -4% | [11]; at 33.0 µM -5% | [11]; at 100.0 µM -4% | [14]; at 1.2 µM 0% | [14]; at 3.7 µM 0% | [14]; at 11.0 µM 3% | [14]; at 33.0 µM 7% | [14]; at 100.0 µM 14% | [12]; at 1.2 µM -3% | [12]; at 3.7 µM -1% | [12]; at 11.0 µM 0% | [12]; at 33.0 µM 4% | [12]; at 100.0 µM 13% | [13]; [16] -2% | [13]; [17] 62% | [15]; at 1.2 µM -2% | [15]; at 3.7 µM -3% | [15]; at 11.0 µM -2% | [15]; at 33.0 µM 4% | [15]; at 100.0 µM 14%
